# Inconclusive results are not listed. Where a call stands in place of a potency, no number is given. Activity calls are given as the source filed them. Calls come from the whole dose curve; as a rule, active = well fitted inhibition curve with a large enough effect; inconclusive = small, poorly fitted or top-dose-only effect; inactive = no such curve, though single readings can be large or run the other way.
# Assay: NS1 protein of Zika virus - qHTS assay to identify small molecule inhibitors in human HEK 293 cells (AID 1347053); note: nearly all actives have a fitted effect of over 55% in size
# Conditions: HEK293 ZIKV MR766 infection, NS1 TR-FRET, 24 h; series mostly up to 46.1 µM
# How it was run: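 Inhibition of NS1 expression was scored in HEK 293 cells given compound 1 h ahead of MR766 virus (MOI = 0.5). Following 24 h at 37 C, two anti-NS1 antibodies generated a TR-FRET signal, scaled between uninfected and infected controls.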
# Potency is the fitted concentration of half-maximal effect.
row,SMILES,Potency
1,C=C1C(=O)[C@@]23C(CC[C@@H]1[C@H]2O)[C@@]12CO[C@]3(O)[C@@H](O)[C@@H]1C(C)(C)CC[C@@H]2O (stereo partly drawn),9.35 µM (active)
2,O=C1c2ccccc2-[n+]2ccc3c([nH]c4ccccc43)c21,1.05 µM (active)
3,CC[C@@]1(O)C[C@H](O[C@H]2C[C@H](N(C)C)[C@H](O[C@H]3C[C@H](O)[C@H](O[C@H]4CCC(=O)[C@H](C)O4)[C@H](C)O3)[C@H](C)O2)c2c(cc3c(c2O)C(=O)c2c(O)cccc2C3=O)[C@@H]1C(=O)OC,inactive
4,COc1ccc(-c2cc(=O)c3c(O)cc(O)cc3o2)cc1O,inactive
5,O=c1c(-c2ccc(O)cc2)coc2cc(OC3O[C@H](CO)[C@H](O)[C@H](O)[C@H]3O)cc(O)c12 (stereo partly drawn),inactive
6,CC1(C)CCC[C@@]2(C)[C@@H]1CC[C@@]1(C)OC(=O)C[C@H]21,inactive
7,CC(C)=CC[C@@H](O)C1=CC(=O)c2c(O)ccc(O)c2C1=O,inactive
8,CC(=NNC(=S)N1CCC1)c1ccccn1,16.6 µM (active)
9,COC[C@@H](c1ccc(C(F)(F)F)cc1)N1CCN(C2(C)CCN(C(=O)c3c(C)ncnc3C)CC2)C[C@H]1C,inactive
10,O=C1NC(=O)C(=Cc2cccc(C(F)(F)F)c2)S1,inactive
11,C[C@H]1[C@H](NC(=O)C(=NOC(C)(C)C(=O)O)c2csc(N)n2)C(=O)N1S(=O)(=O)O,inactive
12,CC1(C)CCC(CN2CCN(c3ccc(C(=O)NS(=O)(=O)c4ccc(NCC5CCOCC5)c([N+](=O)[O-])c4)c(Oc4cnc5[nH]ccc5c4)c3)CC2)=C(c2ccc(Cl)cc2)C1,inactive
13,CC(C)n1cnc2c(NCCCCCCNC(=O)OC(C)(C)C)nc(NCCO)nc21,inactive
14,Cc1ccc(/C=N/NC(=O)c2ccccc2Oc2ccccc2)o1,inactive
15,C=C1C(=O)OC(CCCCCCCC)C1C(=O)O (stereo not drawn),inactive
16,CC=CC[C@@H](C)C(=O)[C@H]1C(=O)N[C@@H](C(C)C)C(=O)N(C)CC(=O)N(C)[C@@H](CC(C)C)C(=O)N[C@@H](C(C)C)C(=O)N(C)[C@@H](CC(C)C)C(=O)N[C@@H](C)C(=O)N[C@H](C)C(=O)N(C)[C@@H](CC(C)C)C(=O)N(C)[C@@H](CC(C)C)C(=O)N(C)[C@@H](C(C)C)C(=O)N1C,inactive
17,CCn1c(C(=O)N(C2CC2)C2CC2)cc2c3c(ncn3C)c(Nc3cc(C)n(C)n3)nc21,inactive
18,N#C[C@H]1C[C@H]2C[C@@H]2N1C(=O)[C@@H](N)C12CC3CC(CC(O)(C3)C1)C2,inactive
19,CO[C@H]1C[C@@H]2CC[C@@H](C)[C@@](O)(O2)C(=O)C(=O)N2CCCC[C@@H]2C(=O)O[C@H]([C@H](C)C[C@@H]2CC[C@H](OP(C)(C)=O)[C@H](OC)C2)CC(=O)[C@H](C)C=C(C)[C@@H](O)[C@@H](OC)C(=O)[C@H](C)C[C@H](C)C=CC=CC=C1C,inactive

row,SMILES,Potency
1,C=C1C(=O)OC2C=C(C)CCC=C(C)CCC12 (stereo not drawn),inactive
2,CC(C)(C)NC(=O)Nc1cccc(Nc2ncc(F)c(NC(C)(C)CO)n2)c1,inactive
3,O=C1C[C@@H](c2ccc(O)cc2)Oc2cc(O)cc(O)c21,inactive
4,COc1ccc2c(Oc3ccc(NC(=O)c4c(C)n(CC(C)(C)O)n(-c5ccccc5)c4=O)cc3F)ccnc2c1,inactive
5,COc1ccc2c3c1OC1C[C@@H](O)C=C[C@@]31CCN(C)C2 (stereo partly drawn),inactive
6,O=C(O)c1c(Cl)c(Cl)c(Cl)c(Cl)c1-c1c2cc(I)c(=O)c(I)c-2oc2c(I)c(O)c(I)cc12,inactive
7,N#CC(=C(N)Sc1ccccc1N)C(C#N)=C(N)Sc1ccccc1N,inactive
8,c1ccc2c(Cc3c[nH]c4ccccc34)c[nH]c2c1,inactive
9,O=C1c2c(O)cc(O)cc2O[C@H](c2cc(O)c(O)c(O)c2)[C@H]1O,inactive
10,CN(C[C@@H]1COCCO1)S(=O)(=O)Nc1ccc2ccc3ncc(-c4cnn(C)c4)cc3c(=O)c2c1,inactive
11,O=c1cc(-c2ccccc2)oc2cc(O)c(O)c(O)c12,inactive
12,NC1CCC(Nc2nc(Nc3ccc(C(=O)N4CCCCC4)cc3)c3ncn(-c4cccc(F)c4)c3n2)CC1 (stereo not drawn),inactive
13,NC[C@@H]1O[C@@H](O[C@H]2[C@@H](O)[C@H](O[C@@H]3[C@@H](O)[C@@H](N)C[C@H](N)[C@H]3O[C@H]3O[C@H](CN)[C@@H](O)[C@@H](O)[C@H]3N)O[C@H]2CO)[C@H](N)[C@@H](O)[C@@H]1O,inactive
14,NS(=O)(=O)c1cccc2c1C(=O)c1cccc(O)c1C2=O,3.32 µM (active)
15,NC(=O)[C@@H](CCC(F)(F)F)N(Cc1ccc(-c2ncon2)cc1F)S(=O)(=O)c1ccc(Cl)cc1,inactive
16,COc1ccc(-n2c(C)c([N+](=O)[O-])c3ccc(O)cc32)cc1,inactive
17,O=C(Nc1ccccc1Br)N[C@@H]1CCN(c2ccc(C(F)(F)F)cn2)C1,inactive
18,Cc1ccc(C(C)(O)c2nc3ccccc3s2)c(C)c1 (stereo not drawn),inactive
19,O=c1cc(-c2ccccc2)oc2cc(O)cc(O)c12,inactive
